From PubChem BioAssay (NCATS)
“And” between values parts separate entries of the source, which are not always exact repeats. Equal values may be shown once. Inconclusive results are not listed. Entries that show only a call come without a potency. A number with no mark means an inactive call. The source made the active and inactive calls. Calls follow the shape of the dose curve; as a rule, active = well fitted inhibition curve with a large enough effect; inconclusive = small, poorly fitted or top-dose-only effect; inactive = flat fitted curve, though single readings scatter.

Tests used:
[1] = system: Dd2; assay: qHTS profiling for inhibitors of Plasmodium falciparum proliferation (AID 504749); also: potency is read from the fitted curve at half-maximal effect; details: P. falciparum in erythrocytes, SYBR Green DNA, 72 h; series mostly up to 28.7 µM
How it was run: (§1)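 Readout was DNA-dye fluorescence from lysed cultures, ex 485/em 535 nm. Parasitized red cells had grown 72 h with compound; data scaled between 0.29 uM artemisinin and DMSO wells and corrected using vehicle-only plates.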

[2] = system: ECU; assay: as above; details: P. falciparum in erythrocytes, SYBR Green DNA, 72 h; series mostly up to 28.7 µM
How it was run: as §1

[3] = system: FAB9; assay: as above; details: P. falciparum in erythrocytes, SYBR Green DNA, 72 h; series mostly up to 28.7 µM
How it was run: as §1

[4] = system: HB3; assay: as above; details: P. falciparum in erythrocytes, SYBR Green DNA, 72 h; series mostly up to 28.7 µM
How it was run: as §1

[5] = system: ICS; assay: as above; details: P. falciparum in erythrocytes, SYBR Green DNA, 72 h; series mostly up to 28.7 µM
How it was run: as §1

[6] = system: JCK; assay: as above; details: P. falciparum in erythrocytes, SYBR Green DNA, 72 h; series mostly up to 28.7 µM
How it was run: as §1

[7] = system: N140; assay: as above; details: P. falciparum in erythrocytes, SYBR Green DNA, 72 h; series mostly up to 28.7 µM
How it was run: as §1

[8] = system: P93_24; assay: as above; details: P. falciparum in erythrocytes, SYBR Green DNA, 72 h; series mostly up to 28.7 µM
How it was run: as §1

[9] = system: P94_40; assay: as above; details: P. falciparum in erythrocytes, SYBR Green DNA, 72 h; series mostly up to 28.7 µM
How it was run: as §1

[10] = system: PAD; assay: as above; details: P. falciparum in erythrocytes, SYBR Green DNA, 72 h; series mostly up to 28.7 µM
How it was run: as §1

[11] = system: PC15; assay: as above; details: P. falciparum in erythrocytes, SYBR Green DNA, 72 h; series mostly up to 28.7 µM
How it was run: as §1

[12] = system: PC26; assay: as above; details: P. falciparum in erythrocytes, SYBR Green DNA, 72 h; series mostly up to 28.7 µM
How it was run: as §1

[13] = system: SC27B; assay: as above; details: P. falciparum in erythrocytes, SYBR Green DNA, 72 h; series mostly up to 28.7 µM
How it was run: as §1

[14] = system: TAB109; assay: as above; details: P. falciparum in erythrocytes, SYBR Green DNA, 72 h; series mostly up to 28.7 µM
How it was run: as §1

[15] = system: TAB113; assay: as above; details: P. falciparum in erythrocytes, SYBR Green DNA, 72 h; series mostly up to 28.7 µM
How it was run: as §1

[16] = system: TAB165; assay: as above; details: P. falciparum in erythrocytes, SYBR Green DNA, 72 h; series mostly up to 28.7 µM
How it was run: as §1

[17] = system: CRL-7250; assay: Cytotoxic Profiling of Annotated Libraries Using Quantitative High-Throughput Screening (AID 1296008); details: Five cell lines viability, CellTiter-Glo ATP luminescence, 48-72 h; max response: hits give low values
How it was run: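 Cells exposed to compounds for 48 or 72 hr at 37 degrees Celsius. Viability read as ATP-coupled luminescence with CellTiter-Glo after 10 min at room temperature.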

[18] = system: GB4; assay: qHTS profiling for inhibitors of Plasmodium falciparum proliferation (AID 504749); also: potency is read from the fitted curve at half-maximal effect; details: P. falciparum in erythrocytes, SYBR Green DNA, 72 h; series mostly up to 28.7 µM
How it was run: as §1

[19] = system: PC49; assay: as above; details: P. falciparum in erythrocytes, SYBR Green DNA, 72 h; series mostly up to 28.7 µM
How it was run: as §1

[20] = system: W2; assay: as above; details: P. falciparum in erythrocytes, SYBR Green DNA, 72 h; series mostly up to 28.7 µM
How it was run: as §1
Also: nearly all actives have a fitted effect of over 60% in size.

## CC12CC3CC(C)(C1)CC(N)(C3)C2
[1]
  Potency: 5.01 µM (active)
[2]
  Potency: inactive
[3]
  Potency: inactive
[4]
  Potency: inactive
[5]
  Potency: inactive
[6]
  Potency: inactive
[7]
  Potency: inactive
[8]
  Potency: 10 µM (active)
[9]
  Potency: inactive
[10]
  Potency: inactive
[11]
  Potency: inactive
[12]
  Potency: inactive
[13]
  Potency: inactive
[14]
  Potency: inactive
[15]
  Potency: inactive
[16]
  Potency: inactive
[17]
  outcome: inactive

## NCCS(=O)(=O)O
[1]
  Potency: inactive
[2]
  Potency: inactive
[3]
  Potency: inactive
[18]
  Potency: inactive
[4]
  Potency: inactive
[5]
  Potency: inactive
[6]
  Potency: inactive
[7]
  Potency: inactive
[8]
  Potency: inactive
[9]
  Potency: inactive
[10]
  Potency: inactive
[11]
  Potency: inactive
[12]
  Potency: inactive
[19]
  Potency: inactive
[13]
  Potency: inactive
[14]
  Potency: inactive
[15]
  Potency: inactive
[16]
  Potency: inactive
[17]
  max response: -1.77% and -3.17%

## Cc1ccc(C(=O)Nc2ccc(S(=O)(=O)O)c3cc(S(=O)(=O)O)cc(S(=O)(=O)O)c23)cc1NC(=O)c1cccc(NC(=O)Nc2cccc(C(=O)Nc3cc(C(=O)Nc4ccc(S(=O)(=O)O)c5cc(S(=O)(=O)O)cc(S(=O)(=O)O)c45)ccc3C)c2)c1
[1]
  Potency: inactive
[2]
  Potency: inactive
[3]
  Potency: inactive
[18]
  Potency: inactive
[4]
  Potency: inactive
[5]
  Potency: inactive
[6]
  Potency: inactive
[7]
  Potency: inactive
[8]
  Potency: inactive
[9]
  Potency: inactive
[10]
  Potency: inactive
[11]
  Potency: inactive
[12]
  Potency: inactive
[19]
  Potency: inactive
[13]
  Potency: inactive
[15]
  Potency: inactive
[16]
  Potency: inactive
[20]
  Potency: inactive
[17]
  max response: 0.897%

## CS(=O)(=O)CCNCc1ccc(-c2ccc3ncnc(Nc4ccc(OCc5cccc(F)c5)c(Cl)c4)c3c2)o1
[1]
  Potency: inactive
[2]
  Potency: inactive
[3]
  Potency: inactive
[18]
  Potency: inactive
[4]
  Potency: inactive
[5]
  Potency: inactive
[6]
  Potency: inactive
[7]
  Potency: inactive
[8]
  Potency: inactive
[9]
  Potency: inactive
[10]
  Potency: inactive
[11]
  Potency: inactive
[12]
  Potency: inactive
[19]
  Potency: inactive
[13]
  Potency: inactive
[14]
  Potency: inactive
[15]
  Potency: inactive
[16]
  Potency: inactive
[20]
  Potency: inactive
[17]
  outcome: inactive

## CC[N+](CC)(CC)CCOc1cccc(OCC[N+](CC)(CC)CC)c1OCC[N+](CC)(CC)CC
[1]
  Potency: inactive
[2]
  Potency: inactive
[3]
  Potency: inactive
[18]
  Potency: inactive
[4]
  Potency: inactive
[5]
  Potency: inactive
[6]
  Potency: inactive
[7]
  Potency: inactive
[8]
  Potency: inactive
[9]
  Potency: inactive
[10]
  Potency: inactive
[11]
  Potency: inactive
[12]
  Potency: inactive
[19]
  Potency: inactive
[13]
  Potency: inactive
[14]
  Potency: inactive
[15]
  Potency: inactive
[16]
  Potency: inactive
[20]
  Potency: inactive
[17]
  max response: -17.1% and -8.63%

## Nc1nc2c(ncn2COC(CO)CO)c(=O)[nH]1
[1]
  Potency: inactive
[2]
  Potency: inactive
[3]
  Potency: inactive
[18]
  Potency: inactive
[4]
  Potency: inactive
[5]
  Potency: inactive
[6]
  Potency: inactive
[7]
  Potency: inactive
[8]
  Potency: inactive
[9]
  Potency: inactive
[10]
  Potency: inactive
[11]
  Potency: inactive
[12]
  Potency: inactive
[19]
  Potency: inactive
[13]
  Potency: inactive
[14]
  Potency: inactive
[15]
  Potency: inactive
[16]
  Potency: inactive
[20]
  Potency: inactive
[17]
  max response: 1.91%
